Values without a mark were called inactive. Results filed as inconclusive are left out. Calls of active or inactive are those of the source. Unless noted, calls follow the shape of the dose curve; as a rule, active = well fitted curve in either direction with a large enough effect (not every such curve was filed as active); inconclusive = small, poorly fitted or top-dose-only effect, or another doubt; inactive = flat fitted curve, though single readings scatter.
Experiments:
[1] = target: Lysosomal acid glucosylceramidase (Homo sapiens) (UniProt P04062); test: Glucocerebrosidase-p2 (AID 348; in the data active = potency below about 10 µM; also: potency is read from the fitted curve at half-maximal effect); details: purified GBA, blue fluorogenic substrate, 40 min
Chain of Lysosomal acid glucosylceramidase (Homo sapiens) (P04062 whole entry, looked up): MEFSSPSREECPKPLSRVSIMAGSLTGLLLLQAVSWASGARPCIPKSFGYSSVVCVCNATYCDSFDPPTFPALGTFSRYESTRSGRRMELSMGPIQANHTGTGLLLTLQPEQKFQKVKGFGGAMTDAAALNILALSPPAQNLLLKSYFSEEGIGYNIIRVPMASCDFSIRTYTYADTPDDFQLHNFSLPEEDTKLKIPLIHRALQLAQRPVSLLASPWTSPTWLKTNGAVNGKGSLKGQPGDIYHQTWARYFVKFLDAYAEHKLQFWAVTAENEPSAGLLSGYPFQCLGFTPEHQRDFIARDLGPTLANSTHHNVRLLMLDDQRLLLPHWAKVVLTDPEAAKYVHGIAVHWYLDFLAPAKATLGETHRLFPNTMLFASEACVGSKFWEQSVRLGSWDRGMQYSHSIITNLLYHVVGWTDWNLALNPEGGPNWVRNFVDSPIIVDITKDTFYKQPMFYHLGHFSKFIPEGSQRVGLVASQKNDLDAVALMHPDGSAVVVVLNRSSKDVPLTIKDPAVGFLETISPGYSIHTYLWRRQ
Summary of the method: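 Compounds titrated from 0.6 nM upwards against 0.2 nM enzyme in pH 5.9 citric acid/KH2PO4, taurocholate, tween-20; blue fluorogenic substrate 80 uM, 40 min room temperature, stopped and read Ex 365/Em 440 for AC50.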

[2] = AP1 Signaling Pathway (AID 357); details: ME-180 AP-1-bla reporter, EGF-induced, beta-lactamase ratio, 5 h; at 7.69 µM (top of the series) unless noted;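 also: ME-180 reporter cells stimulated with EGF at its EC50 level; % is scaled to controls: 0 for no effect and ±100 for the full control effect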
Summary of the method: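 Modulation of EGF-driven AP-1 transcription was assessed with a beta-lactamase reporter in ME-180 cells. Compound and EC50 EGF were co-incubated 5 hours at 37 °C before 2.5-hour CCF4 loading at room temperature and dual-emission reading.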

[3] = target: Cytochrome P450 1A2 (Homo sapiens) (UniProt P05177); test: p450-cyp1a2 (AID 410; calls by dose curve; also: potency is read from the fitted curve at half-maximal effect;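 as to activity change, negative = inhibition: -100% = full effect of reference inhibitor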); details: recombinant CYP1A2, luciferin-ME demethylation, luminescence; series mostly up to 57 µM
Chain of Cytochrome P450 1A2 (Homo sapiens) (P05177 whole entry, looked up): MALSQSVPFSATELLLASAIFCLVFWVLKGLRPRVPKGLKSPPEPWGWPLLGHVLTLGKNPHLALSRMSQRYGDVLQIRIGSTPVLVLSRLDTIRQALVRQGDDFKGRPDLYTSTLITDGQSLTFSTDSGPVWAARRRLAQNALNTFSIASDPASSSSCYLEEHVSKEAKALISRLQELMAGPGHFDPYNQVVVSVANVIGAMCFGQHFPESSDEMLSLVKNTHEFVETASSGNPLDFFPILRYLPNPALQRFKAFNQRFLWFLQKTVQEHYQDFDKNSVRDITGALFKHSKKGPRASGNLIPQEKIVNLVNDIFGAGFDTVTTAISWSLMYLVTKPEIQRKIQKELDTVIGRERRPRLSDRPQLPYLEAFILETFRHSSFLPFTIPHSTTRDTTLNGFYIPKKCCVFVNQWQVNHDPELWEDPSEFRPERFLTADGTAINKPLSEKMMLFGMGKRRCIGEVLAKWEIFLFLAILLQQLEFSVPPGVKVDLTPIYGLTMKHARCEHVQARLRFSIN
Summary of the method: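 Luminescent readout of luciferin formed from Luciferin-ME by human CYP1A2; data normalized against complete inhibition by 57 uM furafylline. Enzyme 20nM, substrate 100uM at Km, 100mM KPO4 buffer, 60 min reaction at room temperature.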

[4] = Stat Signaling Pathway (AID 446); details: ME-180 SIE beta-lactamase reporter, IL-6 stimulated, 5 h; at 7.69 µM (top of the series) unless noted;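 also: ME-180 cervical cancer cells given 40 pM IL-6 alongside compound; SIE-controlled beta-lactamase reporter measured as 460/530 nm FRET emission ratio; % is scaled to controls: 0 for no effect and ±100 for the full control effect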
Summary of the method: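 Screening format detects activators and inhibitors alike: ME-180 SIE-bla cells stimulated at 40 pM IL-6 for 5 hrs with compound, then dual-emission beta-lactamase read at 405 nm excitation.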

[5] = target: Glucocorticoid receptor (Homo sapiens) (UniProt P04150); test: GR-EFC Redistribution (AID 451; calls by dose curve; also: potency is read from the fitted curve at half-maximal effect); details: CHO-K1 GR-EFC translocation, beta-gal luminescence, 2 h
Chain of Glucocorticoid receptor (Homo sapiens) (P04150 whole entry, looked up, the tested form may be a part): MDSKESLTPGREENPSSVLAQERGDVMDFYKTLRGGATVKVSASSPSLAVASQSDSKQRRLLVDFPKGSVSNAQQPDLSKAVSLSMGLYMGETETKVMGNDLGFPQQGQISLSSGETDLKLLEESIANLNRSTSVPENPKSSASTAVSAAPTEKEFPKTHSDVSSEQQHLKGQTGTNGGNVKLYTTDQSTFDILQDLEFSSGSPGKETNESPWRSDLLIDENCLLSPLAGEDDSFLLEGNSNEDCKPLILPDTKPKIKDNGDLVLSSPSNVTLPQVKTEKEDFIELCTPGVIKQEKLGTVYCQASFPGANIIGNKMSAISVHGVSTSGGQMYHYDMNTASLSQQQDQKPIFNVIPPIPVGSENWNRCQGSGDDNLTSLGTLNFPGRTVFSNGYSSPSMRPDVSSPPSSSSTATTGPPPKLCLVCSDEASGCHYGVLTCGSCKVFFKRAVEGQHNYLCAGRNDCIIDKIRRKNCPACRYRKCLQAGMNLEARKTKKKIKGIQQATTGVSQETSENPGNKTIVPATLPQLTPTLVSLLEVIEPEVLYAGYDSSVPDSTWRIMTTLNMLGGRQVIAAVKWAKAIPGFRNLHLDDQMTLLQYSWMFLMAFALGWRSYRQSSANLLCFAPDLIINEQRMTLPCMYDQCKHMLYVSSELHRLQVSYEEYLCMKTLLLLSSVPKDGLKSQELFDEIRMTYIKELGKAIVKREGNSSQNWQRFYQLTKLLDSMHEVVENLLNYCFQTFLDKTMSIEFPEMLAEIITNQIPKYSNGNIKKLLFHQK
Summary of the method: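 Translocation of GR-ED fusion to nuclear EA restores b-gal, read by luminescence after 1 h room-temperature detection. Engineered CHO-K1 biosensor cells, 1,000/well, exposed 2 h at 37 C to titrations up to 46 uM final.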

[6] = target: Mitogen-activated protein kinase 10 (Mus musculus) (UniProt Q61831); test: JNK3 AlphaScreen Assay (AID 530); details: JNK3 lysate, c-Jun phosphorylation; series mostly up to 57.1 µM;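 also: kinase came from lysate of stimulated human HepG2 cells; signal reports phosphorylation of biotinylated GST-cJun 1-79 at Ser73 with 10 µM ATP; % is scaled to controls: 0 for no effect and ±100 for the full control effect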
Summary of the method: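 Compound titrations were preincubated 15 minutes at room temperature with substrate, antibody and pre-activated JNK3-containing HepG2 lysate. Reactions were started with 10 uM ATP and stopped with EDTA-containing bead buffer for AlphaScreen detection.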

[7] = target: 3',5'-cyclic-AMP phosphodiesterase 4B (Homo sapiens) (UniProt Q07343); test: qHTS Assay for Inhibitors of PDE-IV (AID 607; active = well fitted activation curve with a large enough effect in the main read-out, with a control signal flat, not every such curve was filed as active; also: % of control where 0% means no effect); details: HEK293 ACTOne CNG channel cells, membrane potential fluorescence; series mostly up to 22.9 µM
Chain of 3',5'-cyclic-AMP phosphodiesterase 4B (Homo sapiens) (Q07343 whole entry, looked up): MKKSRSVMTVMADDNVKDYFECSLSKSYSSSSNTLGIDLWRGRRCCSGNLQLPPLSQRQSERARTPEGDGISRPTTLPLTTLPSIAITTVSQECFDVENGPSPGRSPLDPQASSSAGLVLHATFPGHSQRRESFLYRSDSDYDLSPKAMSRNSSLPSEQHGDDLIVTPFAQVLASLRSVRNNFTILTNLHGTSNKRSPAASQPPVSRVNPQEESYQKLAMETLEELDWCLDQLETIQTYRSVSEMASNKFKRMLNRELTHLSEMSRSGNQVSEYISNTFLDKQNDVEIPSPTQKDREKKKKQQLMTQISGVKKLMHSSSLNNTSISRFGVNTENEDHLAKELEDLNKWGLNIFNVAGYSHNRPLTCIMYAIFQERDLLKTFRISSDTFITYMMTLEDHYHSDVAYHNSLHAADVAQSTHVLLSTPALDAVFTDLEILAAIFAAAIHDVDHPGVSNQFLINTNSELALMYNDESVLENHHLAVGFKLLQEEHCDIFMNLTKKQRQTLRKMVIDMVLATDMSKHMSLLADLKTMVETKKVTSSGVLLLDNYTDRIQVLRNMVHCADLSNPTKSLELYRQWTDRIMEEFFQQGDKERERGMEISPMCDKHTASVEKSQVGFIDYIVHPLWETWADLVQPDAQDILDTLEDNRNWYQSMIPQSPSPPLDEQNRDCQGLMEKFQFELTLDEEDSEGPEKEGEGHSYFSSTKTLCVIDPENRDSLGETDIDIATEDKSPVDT
Summary of the method: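 The readout is membrane depolarisation from a cAMP-sensing CNG channel, detected with a potential dye at ex 535/em 590. Cells were HEK293-derived (endogenous PDE-IV) at 1000 cells/well, titrated up to 22.9 uM final.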

[8] = Primary qHTS for small molecule stabilizers of the endoplasmic reticulum resident proteome: Secreted ER Calcium Modulated Protein (SERCaMP) assay (AID 1508630; active = well fitted curve in the direction sought with a large enough effect; an effect the other way counts as inactive or inconclusive; also: % is scaled to controls: 0 for no effect and ±100 for the full control effect); details: SH-SY5Y GLuc-SERCaMP (Gaussia luciferase released on ER calcium loss) secretion, thapsigargin, luminescence; series mostly up to 38.4 µM
Summary of the method: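 GLuc-SERCaMP-expressing SH-SY5Y cells, pretreated 16 h with compound, are challenged with thapsigargin to empty ER calcium stores; after 4 h, coelenterazine is added directly to the medium and luminescence is imaged.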

[9] = target: Cytochrome P450 2C9 (Homo sapiens) (UniProt P11712); test: qHTS Assay for Inhibitors and Substrates of Cytochrome P450 2C9 (AID 883; active = well fitted curve in the direction sought with a large enough effect; an effect the other way counts as inactive or inconclusive; also: nearly all actives have a fitted effect of over 60% in size; also: potency is read from the fitted curve at half-maximal effect); details: recombinant CYP2C9, luciferin-H luminescence, 60 min; series mostly up to 57.1 µM
Chain of Cytochrome P450 2C9 (Homo sapiens) (P11712 whole entry, looked up): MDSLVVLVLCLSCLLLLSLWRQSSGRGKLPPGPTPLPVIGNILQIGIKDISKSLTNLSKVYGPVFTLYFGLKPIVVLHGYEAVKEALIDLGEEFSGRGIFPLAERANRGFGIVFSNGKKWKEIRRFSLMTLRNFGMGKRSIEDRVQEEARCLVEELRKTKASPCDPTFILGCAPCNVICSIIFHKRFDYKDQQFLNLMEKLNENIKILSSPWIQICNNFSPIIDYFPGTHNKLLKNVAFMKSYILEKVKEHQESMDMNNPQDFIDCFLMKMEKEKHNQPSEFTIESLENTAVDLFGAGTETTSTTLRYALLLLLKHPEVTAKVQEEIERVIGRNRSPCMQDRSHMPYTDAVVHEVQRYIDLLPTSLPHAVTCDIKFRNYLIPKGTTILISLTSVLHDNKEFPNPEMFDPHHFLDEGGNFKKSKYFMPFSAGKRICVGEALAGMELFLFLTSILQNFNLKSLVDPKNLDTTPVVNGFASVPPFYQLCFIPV
Summary of the method: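 Inhibition of CYP2C9 is scored as loss of luminescence, with 57uM sulphaphenazole defining 100% inhibition. Substrate Luciferin-H is used at 100uM, equal to its KM; enzyme at 10nM in 25mM KPO4, 60 min at 37C with NADPH regeneration.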

[10] = target: Cytochrome P450 2D6 (Homo sapiens) (UniProt P10635); test: qHTS Assay for Inhibitors and Substrates of Cytochrome P450 2D6 (AID 891; active = well fitted curve in the direction sought with a large enough effect; an effect the other way counts as inactive or inconclusive; also: nearly all actives have a fitted effect of over 60% in size; also: potency is read from the fitted curve at half-maximal effect); details: recombinant CYP2D6, luciferin-ME EGE luminescence; series mostly up to 57.1 µM
Chain of Cytochrome P450 2D6 (Homo sapiens) (P10635 whole entry, looked up): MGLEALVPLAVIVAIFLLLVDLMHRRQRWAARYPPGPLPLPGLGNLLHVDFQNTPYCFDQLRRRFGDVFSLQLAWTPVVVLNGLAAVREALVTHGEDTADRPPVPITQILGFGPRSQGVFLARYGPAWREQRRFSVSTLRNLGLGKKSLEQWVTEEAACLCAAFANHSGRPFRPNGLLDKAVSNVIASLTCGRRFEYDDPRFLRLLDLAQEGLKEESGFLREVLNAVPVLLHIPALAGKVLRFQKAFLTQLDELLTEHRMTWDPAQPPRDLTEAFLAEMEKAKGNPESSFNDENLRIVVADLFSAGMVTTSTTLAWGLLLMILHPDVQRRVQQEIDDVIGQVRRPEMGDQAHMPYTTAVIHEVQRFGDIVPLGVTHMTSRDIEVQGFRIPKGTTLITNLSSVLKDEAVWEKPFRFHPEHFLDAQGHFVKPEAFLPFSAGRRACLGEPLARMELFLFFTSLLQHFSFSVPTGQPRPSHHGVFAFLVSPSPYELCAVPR
Summary of the method: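 Human CYP2D6 (5 nM) with 30 uM Luciferin-ME EGE (at Km) in 100 mM KPO4, compound preincubated 10 min, then NADPH regeneration system for 60 min at room temperature. Luciferin read by luminescence; normalized to 1.43 uM quinidine.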

[11] = target: Cytochrome P450 2C19 (Homo sapiens) (UniProt P33261); test: qHTS Assay for Inhibitors and Substrates of Cytochrome P450 2C19 (AID 899; active = well fitted curve in the direction sought with a large enough effect; an effect the other way counts as inactive or inconclusive; also: nearly all actives have a fitted effect of over 60% in size; also: potency is read from the fitted curve at half-maximal effect); details: recombinant CYP2C19, luciferin-H EGE luminescence; series mostly up to 57.1 µM
Chain of Cytochrome P450 2C19 (Homo sapiens) (P33261 whole entry, looked up): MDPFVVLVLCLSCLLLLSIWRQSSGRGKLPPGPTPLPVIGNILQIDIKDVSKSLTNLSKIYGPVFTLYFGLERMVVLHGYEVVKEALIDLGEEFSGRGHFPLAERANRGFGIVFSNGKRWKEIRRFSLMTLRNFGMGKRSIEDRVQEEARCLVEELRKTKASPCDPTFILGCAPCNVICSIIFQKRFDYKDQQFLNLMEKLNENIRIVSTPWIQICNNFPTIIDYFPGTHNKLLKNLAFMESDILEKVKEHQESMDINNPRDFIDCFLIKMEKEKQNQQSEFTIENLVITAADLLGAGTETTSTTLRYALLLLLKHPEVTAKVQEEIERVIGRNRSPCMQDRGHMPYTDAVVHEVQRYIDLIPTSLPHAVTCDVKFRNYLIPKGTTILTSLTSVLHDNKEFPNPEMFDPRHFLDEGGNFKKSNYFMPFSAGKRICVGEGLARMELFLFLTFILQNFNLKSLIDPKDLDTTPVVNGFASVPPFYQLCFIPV
Summary of the method: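 5nM enzyme + 10uM Luciferin-H EGE (=KM), 50mM KPO4; cpd pin-transferred, 10 min 37C; NADPH regen, 60 min 37C; stopped w/ luciferin detection reagent, 20 min; luminescence. Normalized to 57uM ketoconazole (AC100).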

[12] = NFAT Signaling Pathway (AID 444); details: Jurkat NFAT-bla M1, carbachol, beta-lactamase ratio, 5 h; at 7.69 µM (top of the series) unless noted
Summary of the method: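 Read-out: CCF4 FRET ratio (460 nm/530 nm) after 1 h RT dye loading, used for %activity and AC50 from titration series. Cells: Jurkat NFAT-β-lactamase/M1 line, treated with compound plus 1 uM carbachol for 5 h, 37 °C.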

[13] = target: Glucocorticoid receptor (Homo sapiens) (UniProt P04150); test: GR-GFP Redistribution (AID 450;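 active = compounds whose dose series gives a full or clear partial fitted curve of increased nuclear translocation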; also: potency is read from the fitted curve at half-maximal effect); details: U2OS GR-GFP nuclear translocation, laser cytometry, 2 h
[14] = target: Cytochrome P450 3A4 (Homo sapiens) (UniProt P08684); test: qHTS Assay for Activators of Cytochrome P450 3A4 (AID 885; active = well fitted curve in the direction sought with a large enough effect; an effect the other way counts as inactive or inconclusive; also: nearly all actives have a fitted effect of over 65% in size; also: potency is read from the fitted curve at half-maximal effect); details: recombinant CYP3A4, Luciferin-PPXE luminescence, 60 min; series mostly up to 57.1 µM
Chain of Cytochrome P450 3A4 (Homo sapiens) (P08684 whole entry, looked up): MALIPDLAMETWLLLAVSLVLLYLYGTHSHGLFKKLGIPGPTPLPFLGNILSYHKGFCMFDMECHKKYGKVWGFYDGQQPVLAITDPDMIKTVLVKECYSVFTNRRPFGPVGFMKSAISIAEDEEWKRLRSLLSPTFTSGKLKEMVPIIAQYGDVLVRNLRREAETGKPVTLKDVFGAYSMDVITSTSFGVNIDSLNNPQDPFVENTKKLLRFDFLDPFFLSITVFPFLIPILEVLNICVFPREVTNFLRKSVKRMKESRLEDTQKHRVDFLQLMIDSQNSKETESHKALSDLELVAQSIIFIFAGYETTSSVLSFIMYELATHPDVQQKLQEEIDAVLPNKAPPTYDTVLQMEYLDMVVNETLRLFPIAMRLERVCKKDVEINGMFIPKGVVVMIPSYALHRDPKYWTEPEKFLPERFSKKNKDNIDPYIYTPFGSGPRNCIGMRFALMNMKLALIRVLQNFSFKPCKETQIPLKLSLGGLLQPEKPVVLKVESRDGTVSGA
Summary of the method: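 Steps: enzyme/substrate mix dispensed; compound added, 10 min RT; NADPH regeneration solution added, 60 min RT; luciferin detection buffer stops reaction; 20 min later luminescence measured.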

[15] = target: Cytochrome P450 3A4 (Homo sapiens) (UniProt P08684); test: qHTS Assay for Inhibitors and Substrates of Cytochrome P450 3A4 (AID 884; active = well fitted curve in the direction sought with a large enough effect; an effect the other way counts as inactive or inconclusive; also: nearly all actives have a fitted effect of over 50% in size; also: potency is read from the fitted curve at half-maximal effect); details: recombinant CYP3A4, Luciferin-PPXE luminescence; series mostly up to 57.1 µM
Summary of the method: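 20 nM human CYP3A4 with 25 uM Luciferin-PPXE (at KM) in 200 mM KPO4, preincubated 10 min with compound; NADPH regeneration started a 60 min RT reaction. Luciferin detected by luminescence, normalized to 57 uM ketoconazole as full inhibition.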

| Compound | Potency [1] | activity change, negative = inhibition [2] | Potency [3] | activity, negative = inhibition [4] | Potency [5] | Potency [6] | Potency [7] | outcome [8] | Potency [9] | Potency [10] | Potency [11] | activity change, negative = inhibition [12] | Potency [13] | Potency [14] | Potency [15] |
| --- | --- | --- | --- | --- | --- | --- | --- | --- | --- | --- | --- | --- | --- | --- | --- |
| Cn1cccc1C(=O)N1CCC2(CC1)CCN(c1ccccn1)CC2 | > 11.4 µM | -0.389% | 15.8 µM (active) | -4.58% | > 46 µM | inactive | inactive | inactive |  |  |  |  |  |  |  |
| O=C(c1ccco1)N1CCC2(CCCN(c3ccncc3)C2)CC1 | > 11.4 µM | -2.46% | inactive | 3.15% | > 46 µM | inactive | inactive | inactive | inactive | inactive | inactive |  |  |  |  |
| O=c1c(-c2ccc(F)c(F)c2)nc2cncnc2n1-c1ccccc1 | > 11.4 µM | -19.9% | 12.6 µM (active) |  | > 46 µM | inactive |  | inactive |  |  |  | 3.06% | > 9.22 µM | inactive |  |
| N#Cc1cccc(NC(=O)N2CC[C@@]3(CCCN(S(=O)(=O)c4ccccc4)C3)C2)c1 | > 11.4 µM | -14% | 25.1 µM (active) | -7.29% |  | inactive | inactive | inactive |  |  |  | 3.6% |  | inactive | 3.16 µM (active) |
| Cn1cc(-c2nc3cnc(Oc4ccccc4)nc3n(CCC#N)c2=O)c2ccccc21 | > 11.4 µM | 5.74% | 3.16 µM (active) |  | > 46 µM | inactive | inactive | inactive |  |  |  | 7.14% | > 9.22 µM | inactive |  |
| COc1ccccc1CN1CC2(CCN(S(=O)(=O)c3ccccc3)CC2)C1 | > 11.4 µM | 18.5% | inactive | 7.2% | > 46 µM | inactive | inactive | inactive | inactive | inactive | inactive |  |  | inactive |  |
| CC(=O)N1CCC2(CC1)CCN(C(c1ccccc1)c1ccccc1)CC2 | > 11.4 µM | -6.19% | inactive | -5.71% | > 46 µM | inactive | inactive | inactive |  | 7.94 µM (active) |  |  |  | 25.1 µM (active) | inactive |
| COC(=O)N1CCC2(CC1)CCN(c1ccncc1)CC2 | > 11.4 µM | 6.46% | inactive | 20.2% | > 46 µM | inactive | inactive | inactive |  |  |  |  |  |  |  |
| CC(C)NC(=O)N1CCC2(CC1)CCN(C(=O)c1cccn1C)CC2 | > 11.4 µM | 15.2% | inactive | 2.35% | > 46 µM | inactive | inactive | inactive |  |  |  |  |  |  |  |
| O=C(c1ccco1)N1CCC2(CCCN(Cc3ccncc3)C2)CC1 | > 11.4 µM | -1.32% | 15.8 µM (active) | -14.4% | > 46 µM | inactive | inactive | inactive |  | 3.16 µM (active) |  |  |  | inactive | 5.01 µM (active) |
| COC(=O)N1CCC2(CC1)CCN(c1ccccn1)CC2 | > 11.4 µM | -8.66% | inactive | -8.24% | > 46 µM | inactive | inactive | inactive |  |  |  |  |  | 20 µM (active) | inactive |
| COc1ccccc1CCn1c(=O)c(-c2ccc(Cl)cc2)nc2cncnc21 | > 11.4 µM | 10.2% | 0.631 µM (active) | 6.76% | > 46 µM | inactive | inactive | inactive | 3.98 µM (active) |  | 0.398 µM (active) |  | > 9.22 µM | inactive | 3.98 µM (active) |
| Cc1nc2cnc(Oc3cccc(Cl)c3)nc2n(CCc2ccccc2)c1=O | > 11.4 µM | 2.12% | 12.6 µM (active) | 18.7% | > 46 µM | inactive |  | inactive |  |  |  |  | > 9.22 µM |  |  |

— PubChem BioAssay (NCATS)
